High-throughput results (PubChem)
KCNQ2 enhance: potentiators of rat KCNQ2 potassium channel. 0.54% of 310,000 active. CHO-K1 KCNQ2, FluxOR thallium flux fluorescence; active compounds read high. B-score at 10 µM;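 active means fluorescence ratio B-score at least 3 SD of library B-scores, with initial fluorescence B-score within 3 of them, cut at about 5.3 in these data; same plate scores as AID 2156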;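 further: B-score of peak minus minimum over baseline fluorescence ratio after K+ and Tl+ stimulus; positive B-score means potentiation of KCNQ2 with more thallium influx and brighter signal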
Target sequence (O88943 whole entry, looked up): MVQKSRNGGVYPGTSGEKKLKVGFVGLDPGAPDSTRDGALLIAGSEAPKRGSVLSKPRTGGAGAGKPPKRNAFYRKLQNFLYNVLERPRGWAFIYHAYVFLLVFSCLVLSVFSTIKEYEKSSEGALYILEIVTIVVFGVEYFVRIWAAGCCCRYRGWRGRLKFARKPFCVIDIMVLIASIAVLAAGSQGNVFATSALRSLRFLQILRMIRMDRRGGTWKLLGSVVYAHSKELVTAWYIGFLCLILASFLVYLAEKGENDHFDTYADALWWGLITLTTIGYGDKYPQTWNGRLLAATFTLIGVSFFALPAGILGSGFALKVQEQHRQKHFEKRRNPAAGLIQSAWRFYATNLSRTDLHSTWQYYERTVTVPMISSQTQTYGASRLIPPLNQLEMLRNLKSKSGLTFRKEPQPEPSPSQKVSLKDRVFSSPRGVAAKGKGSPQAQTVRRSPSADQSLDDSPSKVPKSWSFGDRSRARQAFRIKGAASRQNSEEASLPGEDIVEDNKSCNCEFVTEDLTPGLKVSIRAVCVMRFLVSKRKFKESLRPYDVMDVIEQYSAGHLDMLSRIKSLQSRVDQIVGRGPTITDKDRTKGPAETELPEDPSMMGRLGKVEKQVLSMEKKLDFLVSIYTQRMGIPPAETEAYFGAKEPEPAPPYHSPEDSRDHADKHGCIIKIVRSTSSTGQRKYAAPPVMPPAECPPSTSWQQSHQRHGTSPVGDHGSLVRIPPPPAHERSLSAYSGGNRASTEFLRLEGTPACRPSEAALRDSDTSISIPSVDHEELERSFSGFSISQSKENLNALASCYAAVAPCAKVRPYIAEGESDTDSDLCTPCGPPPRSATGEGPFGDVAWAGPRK
KCNQ2 block: rat KCNQ2 potassium channel inhibitors, primary screen, cell-based, CHO-K1, FluxOR thallium flux, B-score | Potassium voltage-gated channel subfamily KQT member 2 (Rattus norvegicus), O88943 | 20 min; active compounds read low | B-score at 10 µM | 1.1% of 310,000 active | AID 2156, 2009;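 active means fluorescence ratio B-score at most minus 3 library SDs, with starting brightness B-score within 2 library SDs, cut at about -5.5 in these data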
Starred values were filed as active, the others as inactive; i = inactive; . = no result given. Hits are enriched below; roughly 1.6% of the tested compounds scored in any of these assays.

SMILES | KCNQ2 enhance | KCNQ2 block
C=CCN1C(=O)c2ccccc2Sc2ccc(C(=O)NCC(OC)OC)cc21 | 0.55 | i
Cc1nn(-c2ccccc2)c(C)c1N | 1.09 | i
CCn1c(SCC(=O)NC2CCCc3ccccc32)nnc1-c1cccs1 (stereo not drawn) | . | i
COc1cc2c(cc1OC)[C@H](C)N(C(=O)NCc1ccccc1)CC2 | 1 | i
COc1cccc(CN2CCN(C(=O)c3cc(-c4cccnc4)nc4ccc(C)cc34)CC2)c1 | -7.35 | -7.35*
CCN(CC)C(=O)Cn1cc(S(=O)(=O)CC(=O)Nc2ccccc2F)c2ccccc21 | . | i
Cc1cc2nsnc2c(S(=O)(=O)N2CCN(C)CC2)c1C | 2 | i
CCCCCc1ccc(C(=O)CCCC)c(=S)[nH]1 | 7.96* | i
Cc1ccc(N2C(=O)c3cccc4c(Oc5ccccc5[N+](=O)[O-])ccc(c34)C2=O)c(C)c1 | -6 | -6*
CCOC(=O)Cn1c(=NC(=O)CSC(C)=O)sc2ccccc21 | -6.77 | -6.77*
O=C(C[n+]1cc(Br)cc(Br)c1)c1ccc(Cl)cc1 | . | i
Cc1ccc(CSc2nc3ccsc3c(=O)n2Cc2ccccn2)cc1 | -6.21 | -6.21*
Cc1cc(C(=S)N2CCOCC2)c(C)n1-c1ccc(F)cc1 | . | i
COc1cc2c(cc1OC)C(c1ccc(-c3ccccc3Cl)o1)=NCC2 | -8.35 | -8.35*
COC(=O)C1=C(Cn2cnc3ccccc32)NC(=O)NC1c1cc(C)ccc1C (stereo not drawn) | 1.07 | i
CCOC(=O)N(NC(=O)C(O)(c1ccccc1)c1ccccc1)c1ccccc1 | -6.09 | -6.09*
CC1(C)Cc2c(cnn2-c2cccc(F)c2)C(NC(=O)Cn2cccn2)C1 (stereo not drawn) | 0.28 | i
COc1cc(/C=C/c2ccc3cccc(O)c3n2)cc(Br)c1OC | . | i
Clc1cc(Cl)cc(CSc2nnc(-c3sccc3-n3cccc3)o2)c1 | -5.89 | -5.89*
C[C@H]([C@H](O)c1ccccc1)N(C)C(=O)CN | 1.16 | i
COC(=O)C1C(O)=C(C(C)=Nc2cccc3ccccc23)C(=O)CC1(C)C (stereo not drawn) | . | i
COc1ccc(/C=C2\SC(=S)NC2=O)cc1OS(=O)(=O)c1ccc(NC(C)=O)cc1 | . | i
CCc1noc(C)c1C(=O)OCC(=O)c1ccccc1OC | . | i
Cc1csc(NC(=O)c2ccc(Cl)nc2)n1 | 1.58 | i
CC(C)Cc1csc(NC(=O)c2ccc(Cl)cc2)c1C(=O)O | 5.64* | i
SMILES | KCNQ2 enhance | KCNQ2 block
O=C(C1=C[C@@H](C2CCCCC2)C[C@@H](OCc2ccc(CO)cc2)O1)N1CCN(Cc2ccccc2)CC1 | -6.5 | -6.5*
COc1ccc(-c2cc(C(=O)N(C)Cc3ccccc3F)c3ccccc3n2)cc1OC | . | i
Cc1ccc(C(=O)OCC(=O)N(CCc2ccccc2)Cc2ccccc2)cc1S(=O)(=O)N1CCOCC1 | -6.04 | -6.04*
CC1CCCN(C(=O)c2cc3ccccc3cc2O)C1 (stereo not drawn) | 0.37 | i
O=c1[nH]nnc2c1sc1nc(N3CCOCC3)c3c(c12)CCCC3 | 1.66 | i
Clc1ccc(CSc2ccc(-c3ccccn3)nn2)cc1 | . | i
CCOC(=O)C1=C(C)NC(C)=C(C(=O)OC)C1c1cccc(Cl)c1Cl (stereo not drawn) | -7.53 | -7.53*
CC(C)CNC(=O)c1ccc2c(c1)C(=O)N(Cc1ccco1)C2=O | 0.06 | i
COC(=O)C1=C(C(=O)OC)[C@@H]2N(Cc3ccccc3)c3ccccc3[C@@]23C[C@@H](C(=O)OC)N(C(=O)COCc2ccccc2)C3=N1 | . | i
COc1ccc2nc(C)c3c(c2c1)OC(C(C)(Cl)Br)C3 (stereo not drawn) | . | i
CCOc1ccc(/C(O)=C2/C(=O)C(=O)N(CCCN3CCOCC3)C2c2ccc(C)cc2)cc1C (stereo not drawn) | . | i
Cc1cc(=S)nc(-c2ccccn2)[nH]1 | 2.42 | i
O=C(OCC(=O)N(CCc1ccccc1)Cc1ccccc1)c1ccccc1NCCO | -6.48 | -6.48*
Cc1cc(C(=O)CCC(=O)N2CCN(S(=O)(=O)c3cccs3)CC2)c(C)s1 | 4.92 | i
Cc1ccc(C)c(-c2cc(C(=O)Nc3cccc(C(=O)O)c3)c3ccccc3n2)c1 | . | i
CCOC(=O)c1c(NC(=S)Nc2ccc(C)cc2)sc2c1CCC2 | 0.01 | i
Cc1ccc(NC(=O)CSc2nc3ccccc3c(=O)n2CCCN2CCCCC2)cc1Cl | -7.86 | -7.86*
CCC(=O)Nc1cc(-c2nn(C)c(=O)c3ccccc23)ccc1N1CCOCC1 | . | i
COCCn1c(SCc2cccc([N+](=O)[O-])c2)nc2ccccc2c1=O | . | i
COCCNC(=O)[C@@]1(C)C=C[C@@H](Cc2ccccc2)N1C(=O)c1ccccc1 | 0.24 | i
CC(OC(=O)c1ccccc1NS(=O)(=O)c1cccc(C(F)(F)F)c1)C(=O)N(C)Cc1ccccc1 (stereo not drawn) | -6.47 | -6.47*
COc1cc(NC(=O)c2ccnnc2)cc(C(=O)Nc2cccc(C(F)(F)F)c2)c1 | -5.79 | -5.79*
COc1ccc(N2CCN(c3nc4ccccc4n3CC(=O)c3ccccc3)CC2)cc1 | -6.28 | -6.28*
O=C(c1ccc(Cl)c(Cl)c1)N(Cc1ccco1)c1ccc(O)cc1 | -6.39 | -6.39*
O=C(NCCO)C1COc2ccccc2O1 (stereo not drawn) | 0.89 | i
SMILES | KCNQ2 enhance | KCNQ2 block
CCC(OC(=O)c1ccco1)C(=O)NCc1ccc2c(c1)OCO2 (stereo not drawn) | 0.84 | i
c1ccc(CN2CCC(=NNc3nc4ccccc4[nH]3)CC2)cc1 | 0.87 | i
COc1ccc2c(c1)CCC(C)N2C(=O)C(=O)c1c[nH]c2ccccc12 (stereo not drawn) | . | i
Cc1noc(C)c1C(=O)N1CCC(C(=O)c2ccc(F)cc2F)CC1 | . | i
N#CCCN/N=C(\Cc1nc2ccccc2[nH]1)c1ccccc1 | . | i
O=C(NCc1ccc(Cl)cc1)C1CCCN1C(=O)Nc1ccccc1 (stereo not drawn) | 0.43 | i
CSCCC(NC(=O)c1ccccc1Cl)C(=O)N1CCN(C(c2ccccc2)c2ccccc2)CC1 (stereo not drawn) | -7.16 | -7.16*
CCOP(=O)(c1ccccc1)c1nc(-c2ccccc2Cl)oc1N1CCCCC1 (stereo not drawn) | -5.61 | -5.61*
Cc1ccc(O)c(NC(=O)CCC2CCCCC2)c1 | 0.28 | i
COCCSc1ccccc1C(=O)Nc1ccc(S(=O)(=O)N2CCOCC2)cc1 | 0.01 | i
O=C(CC(=O)c1c(F)cccc1Cl)c1ccccc1O | 4.01 | i
Cc1ccc(C(=O)NCc2ccc(F)cc2)cc1NC1=NC2CS(=O)(=O)CC2S1 (stereo not drawn) | . | i
Cc1ccccc1NC(=O)CSc1nnc(-c2ccoc2C)n1CCc1ccccc1 | -5.55 | -5.55*
COc1ccc(CN(C(C)=O)c2cccc(C)c2C)cc1 | . | i
O=C(NCC1CC1)c1onc(CSc2ccncc2)c1C(=O)NCC1CC1 | 0.82 | i
Cc1ccc(N2C(=O)C(Cl)=C(N3CCCCCC3)C2=O)c(C)c1 | . | i
Cn1cccc1Cc1nnc(SCC(=O)NCc2ccccc2Cl)n1-c1ccc(F)cc1 | -7.22 | -7.22*
CSc1ncc(Cl)c(C(=O)Nc2nnc(SC)s2)n1 | 0.02 | i
COc1ccc(Oc2nc(OC)cc(OC)n2)cc1 | 0.06 | i
CC(C)[C@H](NC(=O)N1c2ccccc2NC(=O)[C@@H]1C(C)C)C(=O)N1CCC(C(=O)O)CC1 | . | i
Cc1cccc(-n2c(SCC(N)=O)nc3c(c2=O)C2(CCCC2)Cc2ccccc2-3)c1 | -6.76 | -6.76*
